# According to PubChem BioAssay (NCATS):
# Where “and” joins values, the source holds several entries; their conditions need not be identical. Identical values can stand only once. Results filed as inconclusive are left out. A structure can be active in one record and inactive in another. Calls of active or inactive are those of the source. Unless noted, the call rests on the fitted dose curve; in most records, active means well fitted curve in the direction sought with a large enough effect; inconclusive means small, poorly fitted or top-dose-only effect, or another doubt; inactive means no such curve, though single readings can be large; an effect the other way counts as inactive or inconclusive.
# Target: Cytochrome P450 2D6 (Homo sapiens) (UniProt P10635)
# Experiment: Cytochrome P450 family 2 subfamily D member 6 (CYP2D6) small molecule antagonists: luciferase biochemical (cell-free) qHTS assay (AID 1645840; active means well fitted curve in the direction sought with a large enough effect in the repeat runs; an effect the other way counts as inactive or inconclusive; further: nearly all actives have a fitted effect of over 55% in size)
# Details: P450-Glo CYP2D6 enzyme, luciferin luminescence, 1 h; series mostly up to 57.4 µM
# Summary of the method: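 P450-Glo CYP2D6 system: proluciferin substrate converted by enzyme to luciferin, read by luminescence proportional to activity. Enzyme-substrate mix with compound 10 min at room temperature, then NADPH regeneration 1 h before detection reagent.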
# Potency means the concentration at half of the fitted maximal effect.
# Sequence of Cytochrome P450 2D6 (Homo sapiens) (P10635 whole entry, looked up): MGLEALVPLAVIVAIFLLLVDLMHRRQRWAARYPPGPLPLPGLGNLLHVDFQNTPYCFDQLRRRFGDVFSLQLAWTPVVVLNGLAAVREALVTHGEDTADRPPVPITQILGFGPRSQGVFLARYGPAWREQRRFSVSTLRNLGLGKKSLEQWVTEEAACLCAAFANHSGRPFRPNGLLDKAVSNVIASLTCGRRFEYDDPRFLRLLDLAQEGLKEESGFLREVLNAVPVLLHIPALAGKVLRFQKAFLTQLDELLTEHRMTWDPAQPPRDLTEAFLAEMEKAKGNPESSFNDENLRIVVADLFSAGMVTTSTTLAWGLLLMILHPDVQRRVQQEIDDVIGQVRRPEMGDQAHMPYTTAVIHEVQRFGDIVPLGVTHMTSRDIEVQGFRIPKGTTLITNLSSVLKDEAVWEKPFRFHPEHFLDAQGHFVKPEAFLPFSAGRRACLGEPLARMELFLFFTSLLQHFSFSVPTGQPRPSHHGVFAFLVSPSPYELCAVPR
row,Compound,Potency
1,CCOC(=O)c1cnn(-c2ccc(NC(=O)C(Cl)=C(Cl)Cl)cc2)c1C(F)(F)F,15.1 µM (active)
2,Cc1ccc2c(Nc3ccc(Cl)cc3)nccc2c1Nc1ncccc1-c1ncnc2nc[nH]c12,12 µM (active)
3,CCN(CC)c1ccc(C(=C2C=CC(=[N+](CC)CC)C=C2)c2cc(S(=O)(=O)O)ccc2S(=O)(=O)[O-])cc1,15.5 µM (active)
4,COc1ccccc1-c1cc(Nc2cccc(CS(N)(=O)=O)c2)ncn1,inactive
5,CCN1CCN(Cc2ccc(-c3cc4c(NC(C)c5ccccc5)ncnc4[nH]3)cc2)CC1 (centres undefined),12 µM (active)
6,CN1CCN(C(=O)c2ccc(Nc3nccc(-c4cccs4)n3)cc2Cl)CC1,21.3 µM (active)
7,Cc1[nH]c(/C=C2\C(=O)Nc3ccc(F)cc32)c(C)c1C(=O)NC[C@H](O)CN1CCOCC1,inactive
8,O=[N+]([O-])c1ccc(-[n+]2nc(-c3ccccc3)nn2-c2ccc(I)cc2)cc1,5.35 µM (active)
9,Cc1ccc(C(=O)N2CCN(c3ccc([N+](=O)[O-])cc3)CC2)cc1Cl,inactive
10,CC(=O)N1c2ccc(-c3ccc(C(=O)O)cc3)cc2C(Nc2ccc(Cl)cc2)CC1C (centres undefined),inactive

# Target: Cytochrome P450 2C9 (Homo sapiens) (UniProt P11712)
# Experiment: Cytochrome P450 family 2 subfamily C member 9 (CYP2C9) small molecule antagonists: luciferase biochemical (cell-free) qHTS assay (AID 1645842; active means well fitted curve in the direction sought with a large enough effect in the repeat runs; an effect the other way counts as inactive or inconclusive; further: nearly all actives have a fitted effect of over 55% in size)
# Details: P450-Glo CYP2C9 enzyme assay, luciferin luminescence; series mostly up to 57.4 µM
# Summary of the method: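 P450-Glo CYP2C9 system: proluciferin substrate with enzyme in mix containing 0.4% BSA, 10 min at room temperature, then NADPH regeneration solution added and incubated 1 h at 37C. Detection reagent stopped reaction; luminescence read after 20 min as RLU.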
# Sequence of Cytochrome P450 2C9 (Homo sapiens) (P11712 whole entry, looked up): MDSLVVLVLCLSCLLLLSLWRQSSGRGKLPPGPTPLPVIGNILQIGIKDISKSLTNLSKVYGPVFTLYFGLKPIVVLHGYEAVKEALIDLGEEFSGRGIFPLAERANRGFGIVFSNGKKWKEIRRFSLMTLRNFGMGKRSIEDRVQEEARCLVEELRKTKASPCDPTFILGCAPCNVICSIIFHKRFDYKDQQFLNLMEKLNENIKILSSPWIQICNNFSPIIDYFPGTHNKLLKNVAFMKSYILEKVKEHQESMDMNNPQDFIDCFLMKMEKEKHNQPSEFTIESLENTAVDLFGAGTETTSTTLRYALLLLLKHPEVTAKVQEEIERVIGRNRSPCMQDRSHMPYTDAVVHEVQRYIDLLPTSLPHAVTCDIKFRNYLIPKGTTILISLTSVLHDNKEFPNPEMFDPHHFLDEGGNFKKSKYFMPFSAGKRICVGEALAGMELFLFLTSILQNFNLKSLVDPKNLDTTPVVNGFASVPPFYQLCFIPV
row,Compound,Potency
1,CN(CCCNC(=O)c1ccc2nc3c(c(Cl)c2c1)CCCC3)Cc1ccccc1,15.1 µM (active)
2,Cc1ccc2c(Nc3ccc(Cl)cc3)nccc2c1Nc1ncccc1-c1ncnc2nc[nH]c12,12 µM (active)
3,CCN(CC)c1ccc(C(=C2C=CC(=[N+](CC)CC)C=C2)c2cc(S(=O)(=O)O)ccc2S(=O)(=O)[O-])cc1,13.8 µM (active)
4,O=C(Nc1ccc(F)cc1)N1CCc2ccccc2C1c1ccc(C(F)(F)F)cc1 (centres undefined),5.35 µM (active)
5,COc1ccccc1-c1cc(Nc2cccc(CS(N)(=O)=O)c2)ncn1,9.52 µM (active)
6,COc1cc2ncnc(Nc3ccc(Oc4ccccc4)cc3)c2cc1OC,16.9 µM (active)
7,CCN1CCN(Cc2ccc(-c3cc4c(NC(C)c5ccccc5)ncnc4[nH]3)cc2)CC1 (centres undefined),inactive
8,CCCCn1c(-c2ccccc2)nc(-c2ccccc2)c1CN(Cc1ccc2c(c1)OCO2)Cc1ccc2c(c1)OCO2,2.68 µM (active)
9,CCC(C)n1cc(C)c2c(C(=O)NCc3c(C)cc(C)[nH]c3=O)cc(-c3ccc(N4CCNCC4)nc3)cc21 (centres undefined),2.13 µM (active)
10,COc1cc2ncnc(Oc3cccc(NC(=O)Nc4cc(C(C)(C)C(F)(F)F)on4)c3)c2cc1OC,12 µM (active)
11,O=[N+]([O-])c1ccc(-[n+]2nc(-c3ccccc3)nn2-c2ccc(I)cc2)cc1,19 µM (active)
12,Cc1ccc(C(=O)N2CCN(c3ccc([N+](=O)[O-])cc3)CC2)cc1Cl,16.9 µM (active)
13,CC(=O)N1c2ccc(-c3ccc(C(=O)O)cc3)cc2C(Nc2ccc(Cl)cc2)CC1C (centres undefined),8.49 µM (active)

# Tested on: not listed separately
# Experiment: Primary qHTS for inhibitors of nuclear receptor binding SET domain protein 2 (NSD2) in an isogenic RCH-ACV NSD2 p.E1099K mutant (9B) (AID 1645876); further: nearly all actives have a fitted effect of over 70% in size
# Details: RCH-ACV (leukaemia line) NSD2 E1099K (9B) viability, CellTiter-Glo, 72 h; series mostly up to 44.9 µM
row,Compound,Potency
1,COc1cc([C@@H](CC(=O)O)c2ccc(C)c(CN3C[C@@H](C)Oc4ccccc4S3(=O)=O)c2)cc2nnn(C)c12,inactive
2,CCCCn1ccc(N2CCC(c3ccccc3)CC2)c(Cl)c1=O,23 µM (active)
3,O=C(NNc1ccccc1)c1ccncc1,inactive
4,COc1ccccc1NC(=O)Nc1ccc2ccccc2c1,25.8 µM (active)
5,C[C@@H]1COCCN1c1cc(C2(S(C)(=N)=O)CC2)nc(-c2ccnc3[nH]ccc23)n1 (some centres undefined),662 nM (active) and 3.66 µM (active)
6,CC1OC2OC3C(OCC(O)C3O)OC(=O)C34CCC(C)(C)CC3C3=CCC5C6(C)CC(O)C(OC7OC(CO)C(O)C(O)C7OC7OCC(OC(=O)CC(C)(O)CC(=O)OC1C(OC1OCC(O)C(O)C1O)C2O)C(O)C7O)C(C)(CO)C6CCC5(C)C3(C)CC4O (centres undefined),2.52 µM (active)
7,CCOC(=O)c1cnn(-c2ccc(NC(=O)C(Cl)=C(Cl)Cl)cc2)c1C(F)(F)F,11.5 µM (active)
8,COc1ccc(Cl)cc1[C@@]1(F)C(=O)Nc2cc(C(F)(F)F)ccc21,7.28 µM (active)
9,CN(CCCNC(=O)c1ccc2nc3c(c(Cl)c2c1)CCCC3)Cc1ccccc1,12.9 µM (active)
10,Cc1ccc2c(Nc3ccc(Cl)cc3)nccc2c1Nc1ncccc1-c1ncnc2nc[nH]c12,18.4 µM (active)
11,O=C(Nc1ccc(F)cc1)N1CCc2ccccc2C1c1ccc(C(F)(F)F)cc1 (centres undefined),18.3 µM (active)
12,CC(C)(C)c1ccc(-c2nc3ccccc3[nH]2)cc1,8.93 µM (active)
13,COc1ccccc1-c1cc(Nc2cccc(CS(N)(=O)=O)c2)ncn1,4.09 µM (active)
14,COc1cc2ncnc(Nc3ccc(Oc4ccccc4)cc3)c2cc1OC,4.59 µM (active)
15,CC1(C)CC23[C@@H]4CC(=O)[C@@H]2COC(=O)[C@@H]3CC[C@H]41,12.9 µM (active)
16,CCN1CCN(Cc2ccc(-c3cc4c(NC(C)c5ccccc5)ncnc4[nH]3)cc2)CC1 (centres undefined),4.59 µM (active)

row,Compound,Potency
1,CN1CCN(C(=O)c2ccc(Nc3nccc(-c4cccs4)n3)cc2Cl)CC1,7.28 µM (active)
2,Cn1cnc(-c2nccc3c(=O)[nH]c(OCCCC(F)(F)F)nc23)c1,2.9 µM (active)
3,OCC(Cc1ccccc1)Nc1nc(Oc2ccc3c(c2)CCC3)nc2c1ncn2Cc1ccc(-c2ccccc2)cc1 (centres undefined),16.3 µM (active)
4,Cc1[nH]c(/C=C2\C(=O)Nc3ccc(F)cc32)c(C)c1C(=O)NC[C@H](O)CN1CCOCC1,6.49 µM (active) and 9.34 µM (active)
5,CCN(CCCOc1ccc2c(Nc3cc(CC(=O)Nc4cccc(F)c4)[nH]n3)ncnc2c1)CCOP(=O)(O)O,5.9 µM (active)
6,O=C1c2c(O[C@@H]3O[C@H](CO)[C@@H](O)[C@H](O)[C@H]3O)cc(O)cc2OC1(O)Cc1ccc(O)cc1 (some centres undefined),7.96 µM (active)
7,CCC(C)n1cc(C)c2c(C(=O)NCc3c(C)cc(C)[nH]c3=O)cc(-c3ccc(N4CCNCC4)nc3)cc21 (centres undefined),20.5 µM (active)
8,Cn1nccc1Nc1nccc(-c2ccn([C@H](CO)c3ccc(Cl)c(F)c3)c(=O)c2)n1,7.28 µM (active) and 7.42 µM (active)
9,CC1(C)CC[C@]2(C(=O)OC3OC(CO)C(O)C(O)C3O)CC[C@]3(C)C(=CCC4[C@@]5(C)CC[C@H](OC6OC(C(=O)O)C(O)C(O)C6O)C(CO)(CO)C5CC[C@]43C)[C@@H]2C1 (some centres undefined),0.869 µM (active)
10,Nc1ncnc2c1ncn2[C@@H]1O[C@H](CO)C[C@H]1O,10.3 µM (active) and inactive
11,O=[N+]([O-])c1ccc(-[n+]2nc(-c3ccccc3)nn2-c2ccc(I)cc2)cc1,inactive
12,O=C(NC(NC(=S)Nc1ccc(F)c([N+](=O)[O-])c1)C(Cl)(Cl)Cl)C(c1ccccc1)c1ccccc1 (centres undefined),5.41 µM (active) and 16.4 µM (active)
13,Cc1ccc(C(=O)N2CCN(c3ccc([N+](=O)[O-])cc3)CC2)cc1Cl,12.9 µM (active)
14,CC(=O)N1c2ccc(-c3ccc(C(=O)O)cc3)cc2C(Nc2ccc(Cl)cc2)CC1C (centres undefined),0.0325 µM (active)
15,C=C1/C(=C/C=C2\CCC[C@]3(C)[C@@H]([C@H](C)/C=C/C(=O)C4CC4)CC[C@@H]23)C[C@@H](O)C[C@@H]1O,16.3 µM (active)
